Records with an inconclusive call do not appear. Activity calls are given as the source filed them. Calls follow the shape of the full dose curve.
Assay: H358 Cell Viability Secondary Assay for qHTS Assay for Epigenetic Modulators
Conditions: H358 NSCLC viability, MTS absorbance, 4 days
Text: NIH Molecular Libraries Screening Centers Network [MLSCN] NIH Chemical Genomics Center [NCGC] MLSCN Grant: 1 X01 MH079860-01 Assay Provider: Elisabeth D. Martinez, University of Texas SW Medical Center NCGC Assay Overview: This secondary assay characterizes selected actives identified in the qHTS of the Locus Derepression (LDR) assay (PubChem AID 597). The LDR assay detects the derepression of a GFP reporter that is stably integrated in a region of the genome of murine c127i mammary cells that is presumably silenced. Compounds that cause derepression of the locus to express GFP are identified by enumerating GFP positive cells using a laser-scanning microplate cytometer. Selected LDR actives were assayed for killing of H358 non-small cell lung carcinoma (NSCLC) cells. Certain epigenetic drugs, like histone deacetylase inhibitors, can block cancer cell growth. H358 cell viability was measured using Cell Titer 96 AQueous One (Promega), an assay which detects the ability of metabolically active cells to reduce a tetrazolium salt substrate (MTS), into a soluble formazan product that can be measured by colorimetry.
NCGC Assay Protocol Summary Viability assays: H358 cells were plated in 96-well flat bottom tissue culture dishes (Corning) and grown overnight at 37 C and 5% CO2, then treated with increasing concentrations of compounds, incubated for four days, and assayed for viability using the Cell Titer 96 AQueous One kit (Promega) according to the manufacturer's protocol. Absorbance at 490 nm and 650 nm (reference) was measured by a Spectra Max (Molecular Devices). Data were normalized to the untreated control (100% viability). Each cell line was tested in one or two independent assays, each containing 4 or 8 replicates. For further details, see R.L. Johnson, W. Huang, A. Jadhav, C.P. Austin, J. Inglese, E.D. Martinez, A Quantitative High-Throughput Screen Identifies Potential Epigenetic Modulators of Gene Expression, Analytical Biochemistry (2007), doi: 10.1016/j.ab.2007.12.028

Row | Compound | outcome | Potency
1 | CN1C(=S)SC(c2ccccc2)N(C)C1c1ccccc1 (centres undefined) | inactive | –
2 | CC(C)C(=O)NC(c1ccco1)c1ccc2cccnc2c1O (centres undefined) | – | 500 nM (active)
3 | COc1ccc(C(NC(=O)C(C)C)c2ccc3cccnc3c2O)cc1 (centres undefined) | – | 200 nM (active)
4 | CC(C)C(=O)NC(c1ccco1)c1cc([N+](=O)[O-])c2cccnc2c1O (centres undefined) | – | 6000 nM (active)
5 | O=C(CSc1cccc2cccnc12)NCc1ccccc1 | inactive | –
6 | CC(/C=C/C(=O)NO)=C\[C@@H](C)C(=O)c1ccc(N(C)C)cc1 | – | 40 nM (active)
7 | CN1CCN(Cc2cc(Cl)c3cccnc3c2O)CC1 | – | 2000 nM (active)
8 | CC(C)C(=O)NC(c1ccc(N(C)C)cc1)c1ccc2cccnc2c1O (centres undefined) | – | 200 nM (active)
9 | O=Nc1ccc(O)c2ncccc12 | – | 3000 nM (active)

Source: PubChem BioAssay AID1043 (National Center for Advancing Translational Sciences (NCATS), 2008)
